TDP1 cell noCPT = qHTS for Inhibitors of human tyrosyl-DNA phosphodiesterase 1 (TDP1): qHTS in cells in absence of CPT. DT40 Tdp1-/- hTDP1 cells, no CPT, ATP luminescence, 48 h. Potency, µM (highest dose often 46.2 µM), actives largely listed as inhibitors. 15% of 420,000 active; further: nearly all actives have a fitted effect of over 55% in size
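Chicken DT40 Tdp1-/- cells stably complemented with human TDP1 were seeded at 400 cells/well with DMSO in place of 20 nM camptothecin. After compound pinning, cells grew at least 48 hr at 37 °C; viability read by CellTiter-Glo luminescence.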
TGFb SMAD3 inh = TGF-b pathway inhibition; HepG2 CAGA-GFP TGF-b/SMAD3 reporter, GFP fluorescence, 18 h; TGF-beta stimulated, 500 pg/mL final; Potency, µM (doses to about 46.1 µM), most hits filed as inhibitors; 1.2% of 410,000 active; AID 588855; further: nearly all actives have a fitted effect of over 65% in size
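HEPG2 CAGA-GFP, 1000 cells/well; 2 h settle, 37 C; cpd via pin tool; TGF-b 500 pg/mL final; 18 h, 37 C; GFP imaging ex488/em500-530; %Activity normalised to -TGF-b and +DMSO controls; CRC fit, curve class.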
HepG2 viability = kills HepG2 cells in TGF-b inhibitor counter-screen; HepG2 CAGA-GFP viability, ATP luminescence, 18 h; Potency, µM (titrated, usually from 46.1 µM), usual class: cytotoxic; 0.76% of 410,000 active
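CellTiter-Glo luminescence gave cytotoxicity after 18 hours at 37 degrees C. The cells were HepG2 CAGA-GFP in 1% FBS DMEM, stimulated with 500 pg/mL TGF-beta after compound addition. %Activity was normalised to no-cell wells (complete cell-killing) and DMSO (no toxicity), and curves were fitted and classified.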
DT40 TDP1 CPT = growth inhibition of DT40 Tdp1-/-;hTDP1 cells with camptothecin (screen for TDP1 inhibitors); chicken DT40 Tdp1-/-;hTDP1 cells + 20 nM CPT, ATP luminescence, 48 h; Potency, µM (top dose mostly 46.2 µM), actives largely listed as inhibitors; 12% of 420,000 active; AID 686979; further: nearly all actives have a fitted effect of over 55% in size
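Chicken DT40 Tdp1-/- cells stably complemented with human TDP1 were seeded at 400 cells/well in medium containing 20 nM camptothecin, exposed to pin-transferred compounds, and grown at 37 °C for at least 48 hr. Viability was read as ATP luminescence.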
S-ASM inh = human S-ASM enzyme inhibition. P17405. placental ASM, HMU-PC fluorogenic substrate, 60 min. Potency, µM (titrated, usually from 57.5 µM), hits mostly inhibitors. 0.006% of 340,000 active
Target sequence (P17405 47-631 limits assumed): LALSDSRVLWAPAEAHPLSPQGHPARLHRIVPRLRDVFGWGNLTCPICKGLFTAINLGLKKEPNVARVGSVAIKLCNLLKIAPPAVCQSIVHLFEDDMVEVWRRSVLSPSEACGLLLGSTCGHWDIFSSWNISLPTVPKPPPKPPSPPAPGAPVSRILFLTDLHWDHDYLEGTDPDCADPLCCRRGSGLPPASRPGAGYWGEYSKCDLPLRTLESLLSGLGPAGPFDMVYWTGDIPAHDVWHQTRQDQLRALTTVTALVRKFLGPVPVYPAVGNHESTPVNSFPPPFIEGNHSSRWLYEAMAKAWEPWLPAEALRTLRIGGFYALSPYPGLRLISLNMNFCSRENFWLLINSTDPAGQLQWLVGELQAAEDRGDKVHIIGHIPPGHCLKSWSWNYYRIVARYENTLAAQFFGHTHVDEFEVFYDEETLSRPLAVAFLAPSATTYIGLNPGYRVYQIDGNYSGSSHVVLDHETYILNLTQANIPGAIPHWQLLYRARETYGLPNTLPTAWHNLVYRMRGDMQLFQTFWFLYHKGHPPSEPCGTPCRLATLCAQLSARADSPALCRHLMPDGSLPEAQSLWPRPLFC
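Human placenta-derived ASM preincubated with compound 10 min at room temperature, then reacted with 9 uM (final) fluorogenic HMU-PC substrate for 60 min at 37 C. Stop solution raises pH to 10; fluorescence read at Ex 386/Em 447 nm.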
IL-1B inflam inh = blocks inflammasome-driven IL-1 beta release. 4.7% of 360,000 active. THP-1 LPS/ATP IL-1B secretion, AlphaLISA, 16 h; stronger effect = lower value. activity change, % at 57.5 µM. AID 743279; in the data active means activity change below about -50%; inconclusive means mostly about -30% to -49%
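Secreted IL-1B measured by AlphaLISA bead assay after 16 h compound exposure of THP-1 cells; compounds (final up to 57.5 uM) added 1 h before LPS (250 ng/mL) and ATP (1.25 mM) stimulation; lower signal means less secretion.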
Hits are given with their value; 0 = inactive; ? = inconclusive; - = not tested or not shown; ! = a repeat was not active; [ ] = dose if it differs, or a comment. This is a sample that favours compounds with a hit; in the whole collection about 19% have one here. Unless noted, the call rests on the fitted dose curve; in most records, active means well fitted curve in the direction sought with a large enough effect; inconclusive means small, poorly fitted or top-dose-only effect, or another doubt; inactive means no such curve, though single readings can be large; an effect the other way counts as inactive or inconclusive.

SMILES | TDP1 cell noCPT | TGFb SMAD3 inh | HepG2 viability | DT40 TDP1 CPT | S-ASM inh | IL-1B inflam inh
C=CCn1c(O)c(N=Nc2c(C)n(C)n(-c3ccccc3)c2=O)c(=O)[nH]c1=S | 9.2µM | 0 | 0 | 16.4µM | 0 | 0
COc1cc2c(c(OC)c1OC)-c1ccc(C(=O)O)cc1[C@@H](NC(C)=O)CC2 | - | 0 | 0 | - | 0 | -
Nc1cccc(SC2CC(=O)N(c3ccc(Cl)cc3C(=O)c3ccccc3)C2=O)c1 (stereo unspecified) | 21µM | 0 | 0 | ? | - | 0
CC12CC(O)C3C(CCC4=CC(=O)CCC43C)C1CCC2=O (stereo unspecified) | 0 | 0 | 0 | 0 | 0 | 0
CC(=O)OC1CC[C@@]2(C)C3CC[C@]4(C)C(=O)CCC4C3CC[C@H]2C1 (stereo partly specified) | 0 | - | - | ? | - | -
c1ccc2c(CNC3CCCCC3)c[nH]c2c1 | 6.3µM | ? | 0 | 2.5µM | 0 | ?
Cc1cc(C)[n+](C2C3CC4CC(C3)CC2C4)o1 (stereo unspecified) | 21µM | 0 | 0 | 0 | 0 | 0
O=C(Cn1c(=O)c(C(F)(F)F)nc2ccccc21)N1CCC2(CC1)OCCO2 | 0 | 0 | 0 | 0 | 0 | 0
Oc1cc2c(cc1O)[C@H]1c3ccccc3CN[C@@H]1CC2 | 13µM | 0 | 0 | 14µM | - | -
O=[N+]([O-])c1ccc(N2CCCC2)c2ccncc12 | 21µM | 0 | 0 | ? | 0 | 0
COC(=O)C1=C(c2cc3ccccc3o2)C[C@@H]2CC[C@H]1N2C(=O)NCCO | 0 | 0 | 0 | 0 | 0 | 0
CCCCn1c(O)c(C(CC)=NCc2cc(OC)cc(OC)c2)c(=O)[nH]c1=O | 23.1µM | 0 | 0 | ? | 0 | 0
S=c1nc(-c2ccccc2)n(-c2ccccc2)[nH]1 | 0 | 0 | 0 | ? | 0 | 0
O=C1NC(=O)N(CCc2ccc(F)cc2)C(=O)/C1=C/c1ccco1 | ? | 0 | 0 | ? | 0 | -53
CNC(=O)Oc1ccc2c(c1)[C@]1(C)CCN(C)[C@@H]1N2C | ? | 0 | 0 | 0 | 0 | 0
O=C(N/N=C/c1c(O)n(Cc2ccccc2)c(=O)[nH]c1=O)c1ccccc1O | 0 | 0 | 0 | 0 | 0 | 0
COc1ccc(NC(=O)CCc2nc(C3=CCN(Cc4cccc(Cl)c4)CC3)no2)cc1OC | 11.6µM | 0 | 0 | 16.4µM | - | -
C/C=C1/C[C@@H](C)[C@@](C)(O)C(=O)OCC2=CCN3CC[C@@H](OC1=O)[C@@H]23 | - | 0 | 0 | - | - | -
COc1ccc(-c2cc(=Nc3ccccc3)c3cc(C)ccc3o2)cc1 | ? | ? | 0 | ? | 0 | 0
CCCCc1ccc(NC(=O)c2cccn(Cc3ccc(Cl)cc3)c2=O)cc1 | 0 | ? | 0 | 0 | - | -
CCC(=Nc1cccc(C(F)(F)F)c1)c1c(O)n(C)c(=O)n(C)c1=O | ? | 0 | 0 | 0 | 0 | -
COc1cc2c(c(OC)c1O)-c1ccc(OC)c(=O)cc1C(NC(=O)C(F)(F)F)CC2 (stereo unspecified) | 0.16µM | ? | 0 | 0.1µM | 0 | 0
O=Nc1c(O)c2ccccc2c2ccccc12 | 3.3µM | 2.2µM | 2.8µM | 1.8µM | 0 | -76
CC12CC(=O)C3C(CCC4CC(=O)C=CC43C)C1CCC2=O (stereo unspecified) | ? | 0 | 0 | 0 | 0 | -93
COc1ccc(C=C2C(=O)NC(=S)NC2=O)cc1OC | 0 | 0 | 0 | 0 | 0 | 0
SMILES | TDP1 cell noCPT | TGFb SMAD3 inh | HepG2 viability | DT40 TDP1 CPT | S-ASM inh | IL-1B inflam inh
CN1CC[C@@]2(C)c3cc(O)ccc3N(C)C12 (stereo partly specified) | ? | ? | 0 | 4µM | - | -
O=C(Nc1cccc(C(F)(F)F)c1)C1CCCN1S(=O)(=O)c1cccc2nsnc12 (stereo unspecified) | ? | ? | 0 | 18.4µM | - | -
O=C1NC(=O)N(CCc2ccc(F)cc2)C(=O)/C1=C/c1cccs1 | 16µM | 0 | 0 | 16µM | 0 | -97
C[N+](C)(C)CC1CCCC(C[N+](C)(C)C)C1=O (stereo unspecified) | 0.058µM | 12.6µM | 0 | 0.0411µM | 0 | 0
COc1ccccc1C=C1C(=O)NC(=S)NC1=O | 0 | 0 | 0 | 0 | 0 | ?
CC(=O)c1cn(Cc2ccccc2F)c2ccccc12 | 4.61µM | ? | 0 | 8.2µM | 0 | 0
COc1cc(CN=C(C)c2c(O)n(C3CCCCC3)c(=O)[nH]c2=O)cc(OC)c1 | 23.1µM | ? | 0 | ? | 0 | 0
Cc1ccc(-n2nc3c(=O)n(CC(=O)NCC(C)c4ccccc4)nc(C)c3c2C)cc1 (stereo unspecified) | ? | 0 | 0 | 21µM | - | -
Cc1cccn2c(=O)c3c(nc12)N1CCCCC1C1(C3)C(=O)N(C)C(=O)N(C)C1=O (stereo unspecified) | ? | 0 | 0 | 0 | 0 | 0
COc1ccc(CN2Cc3cc(-c4ccccc4)ccc3-n3nncc3C2)cc1 | ? | ? | 0 | ? | - | 0
O=C(O)c1ccccc1Nc1cccc(C(F)(F)F)c1 | 15µM | 0 | 0 | 11.6µM! | 0 | 0
CSc1ccc(/C=C/c2nc3ccccc3c(=O)n2-c2cccc(Cl)c2C)cc1 | ? | ? | 0 | ? | - | -
CCCCN1C(=N)C(CC)(CC)C(=O)NC1=O | 0 | 0 | 0 | 0 | 0 | 0
O=C(N/N=C/c1c(O)n(Cc2ccc(F)cc2)c(=O)[nH]c1=O)c1ccccc1O | ? | 0 | 0 | 13µM | 0 | 0
COc1ccc(CNCCc2ccc3c(c2)OCO3)cc1Br | 21µM | 0 | 0 | ? | 0 | 0
C/C(=C/CCC(C)[C@H]1CC[C@@]2(C)C3=C(CC[C@]12C)[C@@]1(C)CCC(=O)C(C)(C)[C@@H]1CC3)C(=O)O (stereo partly specified) | ? | 0 | 0 | ? | 0 | 0
CN(C)CCc1ccc(O)cc1 | 0[9.04 µM] | - | - | 0[9.04 µM] | - | -
